{"source": "PubChem BioAssay AID504550", "about": "(Sanford-Burnham Center for Chemical Genomics, 2011)", "note": "The other results are listed elsewhere or left out. Unmarked numbers belong to inactive results. Active and inactive are the calls of the source.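 Rule for the calls: active = mean activation at 20 µM of at least 40%; inactive = the rest.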", "data": [{"target": "Neurotensin receptor type 1 (Homo sapiens) (UniProt P30989)", "sequence (P30989 whole entry, looked up)": "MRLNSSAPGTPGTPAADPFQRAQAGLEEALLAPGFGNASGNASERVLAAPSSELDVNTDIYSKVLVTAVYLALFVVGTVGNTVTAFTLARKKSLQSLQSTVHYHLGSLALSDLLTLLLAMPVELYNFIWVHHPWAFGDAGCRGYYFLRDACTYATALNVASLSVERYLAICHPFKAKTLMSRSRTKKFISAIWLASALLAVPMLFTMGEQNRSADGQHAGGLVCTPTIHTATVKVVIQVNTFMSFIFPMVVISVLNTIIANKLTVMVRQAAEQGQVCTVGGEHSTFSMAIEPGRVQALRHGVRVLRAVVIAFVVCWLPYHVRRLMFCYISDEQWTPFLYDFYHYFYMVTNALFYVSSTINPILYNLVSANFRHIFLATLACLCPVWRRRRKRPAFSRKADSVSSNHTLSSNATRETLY", "test": "beta-arrestin-GFP spots via human NTR1 – imaging, U2OS cells, single concentration, confirmation (AID 504550);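 note: 0% = DMSO without peptide and 100% = 100 nM NTR1 peptide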", "details": "NTR1-U2OS beta-arrestin-GFP translocation imaging; at 20 µM; active compounds read high", "values": [{"compound": "OC(CN=c1sc2ccccc2n1CC(O)COc1ccccc1)COc1ccccc1", "note": "(stereo not given)", "activation": "18.2%"}, {"compound": "CCCCCCCCCCOC(=O)Cn1c(COc2cccc(OC)c2)[n+](C)c2ccccc21", "activation": "71.8% (active)"}, {"compound": "Nc1nc(Nc2ccccc2F)nc(NC2CCCCC2)c1[N+](=O)[O-]", "activation": "13.2%"}, {"compound": "O=C(N/N=C/c1ccc(OC(=O)c2ccccc2Cl)cc1)c1ccc(O)cc1", "activation": "50.1% (active)"}, {"compound": "O=c1oc2ccccc2cc1-c1csc(Nc2ccc(O)cc2)n1", "activation": "10.5%"}, {"compound": "Cc1ccc(NC(=O)COc2coc(CN3CCc4ccccc4C3)cc2=O)cc1Cl", "activation": "-2.38%"}, {"compound": "Cc1cccc(-n2c(SCC(N)=O)nc3c(c2=O)C2(CCCCC2)Cc2ccccc2-3)c1", "activation": "22.7%"}, {"compound": "Cc1cccc(-c2nc(Nc3ccc(O)cc3)c3ccccc3n2)c1", "activation": "31.3%"}, {"compound": "COc1cccc(/C=N/Nc2cc(C)nc(-c3ccccc3O)n2)c1O", "activation": "36.7%"}, {"compound": "CCCCNc1c(-c2cccc(Sc3ccc(OC)cc3)c2)nc2ccccn12", "activation": "68.2% (active)"}, {"compound": "CC(C)(C)OC(=O)N1CCC(NC(=O)c2[nH]cnc2C(=O)N[C@@H](Cc2ccccc2)C(=O)OCc2ccccc2)CC1", "activation": "51.5% (active)"}, {"compound": "CC(C)c1ccccc1OCC(O)CN(CC(O)COc1cccc2ccccc12)C(C)C", "note": "(stereo not given)", "activation": "15.3%"}, {"compound": "CC(C)Oc1c(Br)cc(Br)cc1/C=N/NC(N)=S", "activation": "26.4%"}, {"compound": "COc1ccc(C(C[N+](=O)[O-])n2nc(C)cc2C)cc1", "note": "(stereo not given)", "activation": "52.4% (active)"}, {"compound": "CCOC(=O)CSC1=C(C#N)C(c2ccco2)C(C(=O)OCc2ccccc2)=C(C)N1", "note": "(stereo not given)", "activation": "7.17%"}, {"compound": "CN1/C(=C\\C(=O)c2oc3ccccc3c2N)C(C)(C)c2ccccc21", "activation": "15%"}, {"compound": "CC(C)Cn1c(N)c(C(=O)NCc2cccs2)c2nc3ccccc3nc21", "activation": "21%"}, {"compound": "O=C(/C(=C/c1cccc(Cl)c1)c1nc2ccccc2[nH]1)c1ccccc1", "activation": "62.5% (active)"}, {"compound": "O=C(/C=C/c1ccc(Cl)c([N+](=O)[O-])c1)c1cccnc1", "activation": "49.5% (active)"}, {"compound": "O=C(N/N=C/c1c(Cl)[nH]c2ccccc12)c1sc2ccccc2c1Cl", "activation": "21.7%"}]}]}
